# Assay results: PubChem BioAssay (NCI)
# Compounds without any hit were thinned out: in the full panel of roughly 83,000, 20% have a hit.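 Growth was measured after 48 h exposure to one concentration of compound in 96-well plates. Values under 10 count as active.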 Unmarked numbers belong to inactive results. The source made the active and inactive calls.
# Tests used:
# Assay in all cases: NCI-60 one-dose screen, 48 h (100 = growth as untreated, 0 = no growth, -100 = all killed)
# [1] = system: T-47D breast
# [2] = system: BT-549 breast
# [3] = system: MDA-MB-435 melanoma
# [4] = system: SW-620 colon
# [5] = system: MCF7 breast
# [6] = system: HCT-116 colon
# [7] = system: HCC-2998 colon
# [8] = system: KM12 colon
# [9] = system: MDA-MB-468 breast
smiles,measurement,setting,value
COC(=O)c1cc(C(=O)C(F)(F)F)n2c3ccccc3c3ccccc3c12,growth,[1]; 10 µM unless noted,64.4%
same,growth,[2]; 10 µM unless noted,85.9%
same,growth,[3]; 10 µM unless noted,96.2%
same,growth,[4]; 10 µM unless noted,83.9%
same,growth,[5]; 10 µM unless noted,80.8%
same,growth,[6]; 10 µM unless noted,48%
same,growth,[7]; 10 µM unless noted,108%
same,growth,[8]; 10 µM unless noted,100%
CC/C(=C(\c1ccc(O)cc1)c1ccc(OCCN(C)C(=O)COCCNC(=O)Cc2ccc3c(c2)CN([C@@H]2CCC(=O)NC2=O)C3=O)cc1)c1ccccc1,growth,[1]; 1 µM,15.5%
same,growth,[1]; 10 µM,7.16% (active)
same,growth,[2]; 1 µM,-25.9% (active)
same,growth,[2]; 10 µM,-22.3% (active)
same,growth,[3]; 1 µM,97%
same,growth,[3]; 10 µM,59.2%
same,growth,[4]; 1 µM,57.5%
same,growth,[4]; 10 µM,23.8%
same,growth,[5]; 1 µM,33.4%
same,growth,[5]; 10 µM,20%
same,growth,[6]; 1 µM,94.2%
same,growth,[6]; 10 µM,99.6%
same,growth,[7]; 1 µM,64.5%
same,growth,[7]; 10 µM,30.2%
same,growth,[8]; 1 µM,94.3%
same,growth,[8]; 10 µM,47.5%
same,growth,[9]; 1 µM,-11.7% (active)
same,growth,[9]; 10 µM,-28.3% (active)
O=C(c1ccc(O)cc1)C1[C@H](c2ccccc2Br)[C@@H](c2ccccc2)NC12C(=O)Nc1ccccc12 (stereo partly specified),growth,[1]; 10 µM unless noted,51.1%
same,growth,[2]; 10 µM unless noted,51.9%
same,growth,[3]; 10 µM unless noted,12.3%
same,growth,[4]; 10 µM unless noted,27.7%
same,growth,[5]; 10 µM unless noted,10.7%
same,growth,[6]; 10 µM unless noted,55.2%
same,growth,[7]; 10 µM unless noted,-7.94% (active)
same,growth,[8]; 10 µM unless noted,15.4%
Cn1cc(-c2cc(N)n3nc(-c4c[nH]c5ccc(F)cc45)cc3n2)c2cccnc21,growth,[1]; 10 µM unless noted,-59.7% (active)
same,growth,[2]; 10 µM unless noted,-73.6% (active)
same,growth,[3]; 10 µM unless noted,-76.6% (active)
same,growth,[4]; 10 µM unless noted,-66.4% (active)
same,growth,[5]; 10 µM unless noted,-53.8% (active)
same,growth,[6]; 10 µM unless noted,-91.4% (active)
same,growth,[7]; 10 µM unless noted,-100% (active)
same,growth,[8]; 10 µM unless noted,-66% (active)
Cn1cc(-c2cc(N)n3nc(-c4c[nH]c5ccccc45)cc3n2)c2cc(Cl)ccc21,growth,[1]; 10 µM unless noted,-77.5% (active)
same,growth,[2]; 10 µM unless noted,-3.57% (active)
same,growth,[3]; 10 µM unless noted,-51.7% (active)
same,growth,[4]; 10 µM unless noted,-84.9% (active)
same,growth,[5]; 10 µM unless noted,-70.3% (active)
same,growth,[6]; 10 µM unless noted,-73.4% (active)
same,growth,[7]; 10 µM unless noted,-80% (active)
same,growth,[8]; 10 µM unless noted,-70.5% (active)
N#C/C(=C/c1ccc(Cl)cc1)c1nnc(NC(=O)c2ccc(-n3c(=O)[nH]c4ccccc4c3=O)cc2)s1,growth,[1]; 10 µM unless noted,64.2%
same,growth,[2]; 10 µM unless noted,40%
same,growth,[3]; 10 µM unless noted,84.7%
same,growth,[4]; 10 µM unless noted,73.8%
same,growth,[5]; 10 µM unless noted,38%
same,growth,[6]; 10 µM unless noted,46.4%
same,growth,[7]; 10 µM unless noted,23.5%
same,growth,[8]; 10 µM unless noted,23.6%
COc1ccc2[nH]cc(-c3cc4nc(-c5cn(C)c6ncc(Br)cc56)cc(N)n4n3)c2c1,growth,[1]; 10 µM unless noted,-62.7% (active)
same,growth,[2]; 10 µM unless noted,-57.3% (active)
same,growth,[3]; 10 µM unless noted,-61.6% (active)
same,growth,[4]; 10 µM unless noted,-74.4% (active)
same,growth,[5]; 10 µM unless noted,-59.7% (active)
same,growth,[6]; 10 µM unless noted,-95.9% (active)
same,growth,[7]; 10 µM unless noted,-95% (active)
same,growth,[8]; 10 µM unless noted,-49.8% (active)
N#C/C(=C/c1ccc([N+](=O)[O-])cc1)c1nnc(NC(=O)c2ccc(-n3c(=O)[nH]c4ccccc4c3=O)cc2)s1,growth,[1]; 10 µM unless noted,85.8%
same,growth,[2]; 10 µM unless noted,107%
same,growth,[3]; 10 µM unless noted,105%
same,growth,[4]; 10 µM unless noted,100%
same,growth,[5]; 10 µM unless noted,84.9%
same,growth,[6]; 10 µM unless noted,94.8%
same,growth,[7]; 10 µM unless noted,108%
same,growth,[8]; 10 µM unless noted,90.8%
COc1ccc(OC)c(Cn2cc(C#N)c(N)c2C(=O)c2ccc(Br)cc2)c1,growth,[1]; 10 µM unless noted,35.6%
same,growth,[2]; 10 µM unless noted,-86.3% (active)
same,growth,[3]; 10 µM unless noted,0.655% (active)
same,growth,[4]; 10 µM unless noted,31.2%
same,growth,[5]; 10 µM unless noted,27.9%
same,growth,[6]; 10 µM unless noted,24.3%
same,growth,[7]; 10 µM unless noted,71.8%
same,growth,[8]; 10 µM unless noted,40%
COC(=O)c1c(C(=O)OC)c2ccc3c4ccccc4ccc3n2c1C(=O)OC,growth,[1]; 10 µM unless noted,93.7%
same,growth,[2]; 10 µM unless noted,113%
same,growth,[3]; 10 µM unless noted,98.7%
same,growth,[4]; 10 µM unless noted,111%
same,growth,[5]; 10 µM unless noted,85.4%
same,growth,[6]; 10 µM unless noted,97.7%
same,growth,[7]; 10 µM unless noted,107%
same,growth,[8]; 10 µM unless noted,103%
COc1cc(/C=C/C(=O)c2cnn(-c3cc(=O)[nH]c4ccc(C)cc34)c2C)cc(OC)c1OC,growth,[1]; 10 µM unless noted,1.32% (active)
same,growth,[2]; 10 µM unless noted,-57.2% (active)
same,growth,[3]; 10 µM unless noted,1.91% (active)
same,growth,[4]; 10 µM unless noted,-57.6% (active)
same,growth,[5]; 10 µM unless noted,-15.7% (active)
same,growth,[6]; 10 µM unless noted,-77.3% (active)
same,growth,[7]; 10 µM unless noted,-99% (active)
same,growth,[8]; 10 µM unless noted,-41.8% (active)
O=C(CSc1nc2c(c(=O)[nH]1)CCCC2)Nc1ccccc1C(=O)O,growth,[1]; 10 µM unless noted,105%
same,growth,[2]; 10 µM unless noted,117%
same,growth,[3]; 10 µM unless noted,109%
same,growth,[4]; 10 µM unless noted,116%
same,growth,[5]; 10 µM unless noted,85.9%
same,growth,[6]; 10 µM unless noted,96.2%
same,growth,[7]; 10 µM unless noted,123%
same,growth,[8]; 10 µM unless noted,103%
COc1ccc(N=Nc2c(N)nn3c(N)c(C#N)c(-c4ccc(F)cc4)nc23)cc1,growth,[1]; 10 µM unless noted,55.7%
same,growth,[2]; 10 µM unless noted,49.3%
same,growth,[3]; 10 µM unless noted,86.2%
same,growth,[4]; 10 µM unless noted,88.6%
same,growth,[5]; 10 µM unless noted,57.1%
same,growth,[6]; 10 µM unless noted,46.4%
same,growth,[7]; 10 µM unless noted,66.7%
same,growth,[8]; 10 µM unless noted,56.7%
COc1ccc(-c2nnc3c(/C=C/c4ccc(Br)cc4)nc4ccccc4n23)cc1,growth,[1]; 10 µM unless noted,64.2%
same,growth,[2]; 10 µM unless noted,9.42% (active)
same,growth,[3]; 10 µM unless noted,28.9%
same,growth,[4]; 10 µM unless noted,-10% (active)
same,growth,[5]; 10 µM unless noted,0% (active)
same,growth,[6]; 10 µM unless noted,-53.8% (active)
same,growth,[7]; 10 µM unless noted,87.7%
same,growth,[8]; 10 µM unless noted,85.2%
C=CC(=O)Nc1ccc(C(=O)/C=C/c2ccc(N(C)C)cc2)c(O)c1,growth,[1]; 10 µM unless noted,9.74% (active)
same,growth,[2]; 10 µM unless noted,-45.7% (active)
same,growth,[3]; 10 µM unless noted,-3.66% (active)
same,growth,[4]; 10 µM unless noted,1.21% (active)
same,growth,[5]; 10 µM unless noted,10.7%
same,growth,[6]; 10 µM unless noted,-52.6% (active)
same,growth,[7]; 10 µM unless noted,-53.2% (active)
same,growth,[8]; 10 µM unless noted,-64.4% (active)
same,growth,[9]; 10 µM unless noted,-19.8% (active)
